Compound activity (PubChem BioAssay)
Compounds with a hit are over-represented: about 4.9% of the library has one in this group of screens.
Platelet DG rel: modulates dense granule release in human platelets | AID 1663 | 300,000 tested, 0.22% active | inhibition, %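 (compounds screened at 7.5 µM in platelet-rich plasma)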 | human platelet-rich plasma, SFLLRN dense granule ATP release, luminescence;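 active means mean replicate score, as percent of positive control, at or above 50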
HSP90 inh: HSP90 refolding inhibition in rabbit reticulocyte lysate. luciferase refolding luminescence, 3 h. inhibition, % at 5.6 µM. 290,000 tested, 0.91% active. AID 1789;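 active means inhibition above the screen-wide mean plus 3 SD, computed separately per campaign, cut at about 16% in these data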;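 further: 0% = DMSO wells and 100% = 60 µM geldanamycin wells; inhibitors lower the luminescence because luciferase stays unfolded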
dFosB activator: enhances mouse delta FosB homodimer DNA binding | 340,000 tested, 0.99% active | purified delta FosB, TAMRA-CDK5 oligo fluorescence polarization; percent of positive-control signal above neutral wells | activation, % at 25 µM;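 active means mean activation above about 17%, with every replicate also reaching it, limit read from the data, passing the limit was not always enough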
HSF1 inh: HSF1 inhibition; NIH3T3-HGL HSE-luciferase, MG132-induced, luminescence 8 h; hits give low values; 300,000 tested, 0.77% active; activity change, negative = inhibition, % at 7.5 µM (by protocol);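 active means more than half of replicate wells show activity change below -50%, luminescence cut by over half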;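 further: luciferase reports HSF-1 transcriptional activity via heat shock element; 0% = median of DMSO wells and -100% = zero luminescence signal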
HSF1 activator: increases HSF-1 driven luciferase reporter signal | NIH3T3-HGL HSF-1 luciferase reporter, MG132, 8 h; 100% = twice DMSO control signal | activation, % at 9 µM | 300,000 tested, 1.7% active | AID 504408;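 active means mean replicate activation of at least 50% with a set share of replicates each reaching 50%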;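 further: 0% = median of the neutral control wells and 100% = twice that signal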
MPTP inh: inhibitors of mitochondrial permeability transition pore. 360,000 tested, 1.4% active. isolated mouse mitochondria, Ca2+ swelling absorbance, 30 min. inhibition, % at 10 µM;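 active means inhibition of 50% or more, scaled per plate between neutral and stimulator controls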;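 further: 0% = DMSO wells given calcium and 100% = 1 mM EGTA wells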
HSP90 inh confirm: HSP90 inhibition, confirmation assay; shares compounds with HSP90 inh; rabbit reticulocyte lysate, luciferase refolding luminescence, 3 h; inhibition, % at 5.9 µM; 2,300 tested, 64% active; in the data active means inhibition above about 18%;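 further: 0% = vehicle wells and 100% = reference inhibitor wells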
luciferase ctr: firefly luciferase inhibition, HSP90 counter-screen | purified native firefly luciferase, luminescence | shares compounds with HSP90 inh | AID 1847 | 2,300 tested, 48% active | inhibition, % at 5.9 µM;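 active means inhibition above the mean inhibition of all tested sample wells plus 3 SD, cut at about 10% in these data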;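 further: 0% = DMSO with luciferase and 100% = wells lacking luciferase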
Target sequence (P08659 whole entry, looked up): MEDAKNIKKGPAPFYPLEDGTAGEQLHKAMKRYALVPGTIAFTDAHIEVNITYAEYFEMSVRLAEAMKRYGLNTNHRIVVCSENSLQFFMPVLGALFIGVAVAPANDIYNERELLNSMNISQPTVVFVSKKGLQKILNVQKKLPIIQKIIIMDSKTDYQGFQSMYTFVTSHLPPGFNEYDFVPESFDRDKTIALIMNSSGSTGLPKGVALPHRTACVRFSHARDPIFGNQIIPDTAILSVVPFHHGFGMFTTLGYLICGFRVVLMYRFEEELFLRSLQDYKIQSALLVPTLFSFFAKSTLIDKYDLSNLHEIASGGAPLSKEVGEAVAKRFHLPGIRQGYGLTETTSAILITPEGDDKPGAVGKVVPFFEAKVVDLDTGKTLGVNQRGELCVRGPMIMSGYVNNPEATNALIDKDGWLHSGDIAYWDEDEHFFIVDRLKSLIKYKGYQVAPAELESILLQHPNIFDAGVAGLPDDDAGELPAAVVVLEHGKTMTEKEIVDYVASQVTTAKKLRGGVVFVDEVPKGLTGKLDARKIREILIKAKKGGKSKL
* hit, by the source's call; ? = inconclusive; / = no result given.

SMILES	Platelet DG rel	HSP90 inh	dFosB activator	HSF1 inh	HSF1 activator	MPTP inh	HSP90 inh confirm	luciferase ctr
COc1ccc(N2CCN(C(=O)c3ccc4nc(N5CCCCC5)sc4c3)CC2)cc1	5.4	19.3*	-7.3	-9.5	-21.4	-0.9	29.4*	-7.5
COc1ccc(C(=O)N(C)[C@H]2C[C@H]3c4[nH]c5ccccc5c4CCN3C(=O)[C@H]2CO)cc1	/	/	/	/	/	0.2	/	/
Cn1c(SCC(=O)OC2CCCCC2)nnc1-c1ccco1	2.7	21.8*	-0.8	-15.3	-25.1	-1.8	-10.6	-17.8
COc1cc2ccccc2cc1C(=O)N/N=C/c1cccs1	/	/	/	/	/	-0.6	/	/
Cc1noc(C)c1S(=O)(=O)N(C)C[C@H]1Oc2ccc(NC(=O)CCC(F)(F)F)cc2C(=O)N([C@H](C)CO)C[C@@H]1C	/	/	-11.5	/	/	0.7	/	/
Cc1ccc(-c2nc(N/N=C/c3cccc([N+](=O)[O-])c3)c3ccccc3n2)cc1	16.0	1.0	-10.9	14.3	16.2	1.6	/	/
Cn1ccc(C(=O)Nc2sc3c(c2C(N)=O)CCCCC3)n1	-9.1	18.6*	-0.5	-10.4	-7.1	-2.1	37.8*	19.0*
Cc1ccc(-c2nc(C)c(C(=O)O)s2)cc1	4.5	74.5*	1.3	16.1	38.9	-0.9	84.9*	17.1*
O=C(O)c1cc(N/N=C/c2c[nH]c3ccccc23)ccc1Cl	1.9	40.1*	4.5	-3.6	-10.0	-2.1	37.6*	-10.0
Cc1ccccc1-c1nc2sc3c(c2c(=O)n1N)CCCC3	-2.0	37.6*	-3.3	-60.2*	-68.8	0.1	36.6*	37.0*
COc1ccc(C(C)(O)c2nc(-c3ccc(S(C)(=O)=O)cc3)cs2)cc1 (configuration not stated)	/	/	/	/	/	-0.7	/	/
Cc1ccc2nc(-c3ccccc3N)[nH]c2c1	19.7	21.5*	2.4	-6.7	15.0	-0.5	38.6*	33.2*
COc1ccc(N2CCC(CNS(=O)(=O)c3cccc(C(F)(F)F)c3)C2)cc1 (configuration not stated)	0.4	59.1*	-3.4	6.2	2.5	1.3	2.5	-0.6
CC(C)(C)n1ncc2c(=O)n(CC(=O)OCc3ccccc3)cnc21	1.6	83.5*	-2.0	-73.4*	-74.3	7.5	91.3*	89.4*
Cc1ccc(C)c(C(=O)COC(=O)c2cccc(N3C(=O)c4c(C)nc5ccccc5c4C3=O)c2)c1	-9.4	26.7*	-0.1	-33.8	-32.4	0.2	13.8	-3.0
CCOC(=O)c1cc2c(nc1N)CCCC2	1.0	-4.2	-2.8	0.9	8.3	0.6	/	/
CCOC(=O)N/N=C/c1cn(CCCOc2ccc(C)cc2)c2ccccc12	-5.5	18.5*	-11.3	8.1	3.6	3.8	9.0	-7.0
CN(CC(=O)Nc1cccc(F)c1)C(=O)CCCN1C(=O)c2cccc3cccc(c23)C1=O	-4.0	/	-1.3	3.1	13.2	-1.6	/	/
COCc1cccc(-c2csc(C(C)(O)c3ccc(OC)cc3)n2)c1 (configuration not stated)	/	/	/	/	/	1.5	/	/
CCOC(=O)C(c1ccccc1)C(Nc1ccc(F)cc1)c1ccccn1 (configuration not stated)	0.1	2.8	2.7	-5.1	15.7	1.3	/	/
Cc1ccccc1-c1nc(-c2ccccn2)no1	46.8	46.3*	-2.3	?	-53.3	-0.7	85.7*	81.9*
COc1ccc(-c2cc(C(=O)Nc3cccc(O)c3)no2)cc1	32.1	30.7*	-7.6	12.5	-8.9	-1.5	70.5*	53.6*
COc1ccc(OC)c(Nc2nc(-c3sc(N)nc3C)cs2)c1	-1.6	26.0*	-9.9	-8.8	-1.3	-0.1	2.3	-6.6
Cc1ccc(N=Nc2ccc3ccccc3c2O)cc1	1.6	58.7*	-4.2	-72.7*	-78.0	10.6	76.8*	72.6*
CC(=O)N/N=C\c1cccc(OC/C=C/c2ccccc2)c1	/	20.9*	-10.0	/	/	0.2	18.6*	-12.6
SMILES	Platelet DG rel	HSP90 inh	dFosB activator	HSF1 inh	HSF1 activator	MPTP inh	HSP90 inh confirm	luciferase ctr
COc1ccc(-c2ccc(C(=O)O)o2)c([N+](=O)[O-])c1	-2.4	3.8	-5.9	-0.2	-0.3	-2.2	/	/
Cc1nc(N)sc1-c1csc(Nc2ccccc2)n1	4.6	25.5*	-3.4	-4.0	-3.3	-4.0	-5.0	-16.1
Cc1ccc(NC(=O)CSc2nc(O)c(Cc3ccccc3)c(=O)n2-c2ccccc2)cc1	9.2	6.0	5.9	-2.6	5.2	1.3	/	/
COc1ccc(CNC(=O)c2cc(=O)c3cc(C)cc(C)c3o2)cc1	/	0.3	9.3	-13.1	-11.8	0.2	/	/
CCOc1ccc(C(=O)Nc2ccc3[nH]ncc3c2)cc1	20.8	18.3*	-3.4	8.7	30.1	0.3	40.4*	10.6*
Cc1ccc(NC(=S)c2nc3ccccc3s2)cc1	0.3	23.1*	-2.8	-64.6*	-69.9	2.6	42.1*	26.2*
CCOc1ccc(NC(=O)C[n+]2ccc(N(C)C)cc2)cc1	3.5	2.8	1.0	-0.6	-0.4	-0.5	/	/
CC(C)(C)C(=O)c1c(N)[nH]c(C(=O)c2ccccc2)c1-c1ccccc1Br	/	/	/	/	/	1.7	/	/
CN=c1scc(-c2ccc(F)cc2)n1/N=C/c1ccc(O)c(O)c1	/	19.7*	0.5	/	/	4.0	42.4*	18.8*
Cc1nnc(SCC(=O)Nc2cc(-c3cc(C)c(C)cc3C)nn2-c2ccccc2)s1	4.9	3.1	1.3	5.2	5.8	5.6	/	/
COc1ccc(NC(=O)c2ccccn2)cc1	57.6*	35.0*	-0.8	-19.1	4.2	0.1	64.2*	46.7*
Cn1c(N)c(C(=O)CSc2nnc(NC3CCCCC3)s2)c(=O)n(C)c1=O	/	/	-4.0	/	/	-1.4	/	/
COc1ccc(-c2onc3ccc(C(=O)/C=C/N(C)C)cc23)cc1	-2.7	30.6*	-10.5	-25.0	-29.7	0.9	1.8	1.3
CN(C(=O)COC(=O)CNC(=O)c1ccc(C(C)(C)C)cc1)c1c(N)n(Cc2ccccc2)c(=O)[nH]c1=O	3.7	/	-18.4	-6.6	-3.5	-2.7	/	/
CCC/C=N/Nc1nc2ccccc2s1	-13.6	19.8*	0.0	14.5	?	4.1	10.9	1.6
CC1(C)CC(=O)C/C(=N/Nc2nc3ccccc3s2)C1	1.2	22.3*	-4.3	-37.2	-46.8	0.1	5.4	-6.4
CN1CCN(S(=O)(=O)c2ccc(NC(=O)c3ccc(F)cc3Cl)cc2)CC1	1.4	-5.1	0.7	-2.3	-15.8	-1.7	/	/
CC1(Oc2ccc(-n3ccnc3)cc2)CCN(Cc2cccn2-c2nccs2)C1 (configuration not stated)	/	/	/	/	/	-0.2	/	/
COc1ccccc1NC(=O)c1coc(=O)c(Br)c1	5.9	55.2*	1.6	-14.3	-3.1	3.5	83.3*	-7.3
Cc1ccc2nc(-c3ccccn3)[nH]c2c1	58.1*	46.3*	-6.0	1.1	16.4	0.4	60.8*	51.2*
CC(C)CCN1CCN(Cc2ccon2)CC1CCO (configuration not stated)	-31.9	-0.5	-4.4	-15.2	-10.4	0.6	/	/
Clc1ccc(C2[C@H]3CN(Cc4cccnc4)[C@H](c4ccccc4)C34CC2(c2cccnc2)C4)cn1 (some centres not stated)	-1.3	/	1.4	3.2	18.5	0.4	/	/
